Data on one sequence can be found in paper PMC7862700, “An all-to-all approach to the identification of sequence-specific readers for epigenetic DNA modifications on cytosine”.

Holding throughout (test): DAPPL (digital affinity profiling via proximity ligation, sequencing); 10 mM Tris-HCl pH 7.5, 50 mM NaCl, 1 mM DTT, 4% glycerol, room temperature, 30 min; GST-TFs on glutathione beads, 16-mer random dsDNA library, 0.1% formaldehyde crosslink after washing; high values mean tight binding
One assay addresses T1, FEV (Homo sapiens, UniProt Q99581 1-238).
T1 sequence: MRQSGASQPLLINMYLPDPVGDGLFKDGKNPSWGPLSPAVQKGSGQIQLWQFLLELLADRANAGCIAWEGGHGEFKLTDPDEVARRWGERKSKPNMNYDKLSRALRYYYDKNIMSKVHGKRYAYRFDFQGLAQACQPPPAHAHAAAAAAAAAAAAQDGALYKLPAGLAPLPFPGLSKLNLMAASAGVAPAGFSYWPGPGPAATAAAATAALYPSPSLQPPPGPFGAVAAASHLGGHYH
The settings on record: protein: recombinant; tags: N-terminal GST; dsDNA, one strand shown. The essentials: (§1)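 Human transcription factors carrying a GST fusion were produced in yeast, bound to glutathione beads, tagged with DNA barcodes and pooled together with a tag-only sample. Each pool was held with 200 nmole of a random double-stranded 16-mer DNA library in Tris/NaCl/DTT/glycerol buffer for 30 min at room temperature, then washed, crosslinked in 0.1% formaldehyde, proximity-ligated with BsaI/T4 ligase (1 h, 37 °C), PCR-amplified and sequenced on an Illumina NextSeq500. Binding signal is the read frequency of each hexamer for a given factor divided by its frequency in the tag-only sample.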

In a further assay the target is ETV5 (Homo sapiens, UniProt P41161 1-510). The settings on record: protein: recombinant; tags: N-terminal GST; dsDNA, one strand shown. The essentials:
as §1

The target in another assay is HSF1 (Homo sapiens, UniProt Q00613 1-529). To be noted: protein: recombinant; tags: N-terminal GST; chain copies: 3; dsDNA, one strand shown. The essentials: as §1
For the next assay, the target named is T2, SPIC (Homo sapiens, UniProt Q8N5J4 1-248).
T2 sequence: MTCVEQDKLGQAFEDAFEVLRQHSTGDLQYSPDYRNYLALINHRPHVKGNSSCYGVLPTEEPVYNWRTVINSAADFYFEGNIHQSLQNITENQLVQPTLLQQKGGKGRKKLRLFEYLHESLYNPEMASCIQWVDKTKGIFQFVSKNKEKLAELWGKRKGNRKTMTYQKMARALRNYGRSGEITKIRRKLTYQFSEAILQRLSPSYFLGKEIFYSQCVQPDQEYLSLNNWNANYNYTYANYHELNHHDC
To be noted: protein: recombinant; tags: N-terminal GST; dsDNA, one strand shown. The essentials: as §1

For a further assay, the target named is ELF4 (Homo sapiens, UniProt Q99607 1-663). To be noted: protein: recombinant; tags: N-terminal GST; dsDNA, one strand shown. The essentials:
as §1

The target in another assay is T3, ELK4 (Homo sapiens, UniProt P28324-2 1-405).
T3 sequence: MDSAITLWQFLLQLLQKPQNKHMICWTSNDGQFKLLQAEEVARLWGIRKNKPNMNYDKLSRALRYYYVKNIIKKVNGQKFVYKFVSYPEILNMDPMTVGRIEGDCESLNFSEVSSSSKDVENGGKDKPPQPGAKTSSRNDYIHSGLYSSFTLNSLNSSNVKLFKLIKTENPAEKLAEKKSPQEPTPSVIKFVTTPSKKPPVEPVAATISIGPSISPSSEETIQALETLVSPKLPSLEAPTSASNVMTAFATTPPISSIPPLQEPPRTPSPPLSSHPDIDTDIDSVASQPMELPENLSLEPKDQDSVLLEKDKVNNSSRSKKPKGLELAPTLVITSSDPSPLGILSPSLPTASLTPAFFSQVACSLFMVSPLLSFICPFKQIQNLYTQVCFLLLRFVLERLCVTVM
The settings on record: protein: recombinant; tags: N-terminal GST; dsDNA, one strand shown. The essentials:
as §1

The target of another assay is T4, ETV2 (Homo sapiens, UniProt O00321 1-342).
T4 sequence: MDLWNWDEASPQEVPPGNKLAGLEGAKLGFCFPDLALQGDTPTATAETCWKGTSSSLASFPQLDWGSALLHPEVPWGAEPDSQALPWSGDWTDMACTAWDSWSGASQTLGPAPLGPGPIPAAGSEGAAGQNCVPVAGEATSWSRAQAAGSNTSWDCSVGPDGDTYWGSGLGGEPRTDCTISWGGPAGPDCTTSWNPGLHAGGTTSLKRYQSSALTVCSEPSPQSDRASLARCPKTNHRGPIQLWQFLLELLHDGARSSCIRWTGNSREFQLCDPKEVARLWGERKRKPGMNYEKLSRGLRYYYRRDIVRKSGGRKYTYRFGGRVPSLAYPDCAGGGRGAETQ
To be noted: protein: recombinant; tags: N-terminal GST; dsDNA, one strand shown. The essentials: as §1

A further assay addresses T5, ELF3 (Homo sapiens, UniProt P78545 1-371).
T5 sequence: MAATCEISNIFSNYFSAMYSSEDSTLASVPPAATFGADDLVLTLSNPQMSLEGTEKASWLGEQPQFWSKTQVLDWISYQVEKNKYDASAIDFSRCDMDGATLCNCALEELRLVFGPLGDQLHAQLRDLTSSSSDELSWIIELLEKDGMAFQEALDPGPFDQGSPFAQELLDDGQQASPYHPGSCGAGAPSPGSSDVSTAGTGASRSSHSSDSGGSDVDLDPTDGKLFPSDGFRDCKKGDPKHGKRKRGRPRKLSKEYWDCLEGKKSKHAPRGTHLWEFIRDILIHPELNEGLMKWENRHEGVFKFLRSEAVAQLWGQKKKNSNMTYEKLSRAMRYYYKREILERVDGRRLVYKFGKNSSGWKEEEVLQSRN
The settings on record: protein: recombinant; tags: N-terminal GST; dsDNA, one strand shown. The essentials:
as §1

In the next assay the target is CRX (Homo sapiens, UniProt O43186 1-299). To be noted: protein: recombinant; tags: N-terminal GST; dsDNA, one strand shown. The essentials: as §1
A further assay concerns the target ETV1 (Homo sapiens, UniProt P50549 1-477). To be noted: protein: recombinant; tags: N-terminal GST; dsDNA, one strand shown. The essentials: as §1
The target of another assay is T6, ERF (Homo sapiens, UniProt P50548 1-548).
T6 sequence: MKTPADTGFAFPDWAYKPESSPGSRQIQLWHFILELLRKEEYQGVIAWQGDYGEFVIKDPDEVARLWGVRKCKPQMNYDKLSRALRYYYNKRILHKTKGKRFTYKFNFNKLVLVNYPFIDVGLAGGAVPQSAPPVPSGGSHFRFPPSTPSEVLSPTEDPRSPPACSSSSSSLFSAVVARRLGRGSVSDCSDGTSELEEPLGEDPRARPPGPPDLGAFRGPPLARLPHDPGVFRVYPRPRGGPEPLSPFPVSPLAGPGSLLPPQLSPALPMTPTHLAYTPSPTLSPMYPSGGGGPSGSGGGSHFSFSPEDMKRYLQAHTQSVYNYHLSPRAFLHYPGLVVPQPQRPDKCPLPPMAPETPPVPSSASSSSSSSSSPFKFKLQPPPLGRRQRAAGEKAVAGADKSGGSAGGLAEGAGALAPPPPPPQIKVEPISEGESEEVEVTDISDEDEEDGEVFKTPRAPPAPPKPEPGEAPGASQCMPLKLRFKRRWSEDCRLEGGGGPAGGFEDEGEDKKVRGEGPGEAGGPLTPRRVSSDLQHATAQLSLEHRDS
The settings on record: protein: recombinant; tags: N-terminal GST; dsDNA, one strand shown. The essentials: as §1

The target of another assay is T7, ETV3L (Homo sapiens, UniProt Q6ZN32 1-361).
T7 sequence: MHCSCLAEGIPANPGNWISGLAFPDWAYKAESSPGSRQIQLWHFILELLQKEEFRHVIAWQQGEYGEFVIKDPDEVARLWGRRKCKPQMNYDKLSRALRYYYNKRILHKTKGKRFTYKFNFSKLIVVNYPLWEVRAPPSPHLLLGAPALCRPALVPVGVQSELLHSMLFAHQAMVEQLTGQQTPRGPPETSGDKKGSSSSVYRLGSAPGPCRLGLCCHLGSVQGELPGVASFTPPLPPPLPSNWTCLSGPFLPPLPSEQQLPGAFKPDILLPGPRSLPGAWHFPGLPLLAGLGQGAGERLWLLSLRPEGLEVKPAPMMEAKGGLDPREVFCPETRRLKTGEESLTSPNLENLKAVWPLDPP
To be noted: protein: recombinant; tags: N-terminal GST; dsDNA, one strand shown. The essentials: as §1

The target of the next assay is T8, ETS2 (Homo sapiens, UniProt P15036 1-469).
T8 sequence: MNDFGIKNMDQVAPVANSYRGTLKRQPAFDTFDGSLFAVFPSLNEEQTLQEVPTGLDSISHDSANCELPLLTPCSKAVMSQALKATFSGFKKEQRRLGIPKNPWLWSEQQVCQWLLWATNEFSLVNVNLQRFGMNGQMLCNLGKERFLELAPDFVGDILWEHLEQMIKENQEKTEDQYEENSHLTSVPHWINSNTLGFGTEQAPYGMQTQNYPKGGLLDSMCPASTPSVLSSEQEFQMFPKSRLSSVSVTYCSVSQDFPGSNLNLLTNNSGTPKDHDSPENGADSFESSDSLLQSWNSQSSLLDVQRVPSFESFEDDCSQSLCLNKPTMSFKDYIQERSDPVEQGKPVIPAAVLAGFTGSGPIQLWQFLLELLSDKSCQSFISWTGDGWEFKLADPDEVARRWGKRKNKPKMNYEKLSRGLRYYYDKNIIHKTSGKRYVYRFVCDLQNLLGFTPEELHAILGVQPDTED
The settings on record: protein: recombinant; tags: N-terminal GST; dsDNA, one strand shown. The essentials:
as §1

A further assay deals with T9, SPDEF (Homo sapiens, UniProt O95238 1-335).
T9 sequence: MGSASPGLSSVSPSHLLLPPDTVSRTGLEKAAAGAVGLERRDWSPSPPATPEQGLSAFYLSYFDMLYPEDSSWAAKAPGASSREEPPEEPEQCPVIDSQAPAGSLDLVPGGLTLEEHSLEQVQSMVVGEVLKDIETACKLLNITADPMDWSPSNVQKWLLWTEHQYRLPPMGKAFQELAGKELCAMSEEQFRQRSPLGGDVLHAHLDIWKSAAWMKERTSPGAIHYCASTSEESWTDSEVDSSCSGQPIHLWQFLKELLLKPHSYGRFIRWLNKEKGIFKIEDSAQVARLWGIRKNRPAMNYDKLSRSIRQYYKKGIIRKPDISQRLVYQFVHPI
To be noted: protein: recombinant; tags: N-terminal GST; dsDNA, one strand shown. The essentials:
as §1

The target in the next assay is T10, ETV7 (Homo sapiens, UniProt Q9Y603 1-341).
T10 sequence: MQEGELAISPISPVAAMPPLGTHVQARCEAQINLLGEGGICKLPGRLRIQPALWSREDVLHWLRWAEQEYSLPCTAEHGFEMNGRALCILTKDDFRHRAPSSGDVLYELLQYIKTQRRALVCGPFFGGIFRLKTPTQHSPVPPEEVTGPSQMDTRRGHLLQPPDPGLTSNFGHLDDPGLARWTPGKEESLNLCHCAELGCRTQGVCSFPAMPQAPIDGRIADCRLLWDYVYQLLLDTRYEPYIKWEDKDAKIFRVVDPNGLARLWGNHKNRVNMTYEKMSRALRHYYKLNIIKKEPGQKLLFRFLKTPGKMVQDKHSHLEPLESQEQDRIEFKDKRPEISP
To be noted: protein: recombinant; tags: N-terminal GST; dsDNA, one strand shown. The essentials: as §1

The target of another assay is T11, ELF5 (Homo sapiens, UniProt Q9UKW6-2 1-255).
T11 sequence: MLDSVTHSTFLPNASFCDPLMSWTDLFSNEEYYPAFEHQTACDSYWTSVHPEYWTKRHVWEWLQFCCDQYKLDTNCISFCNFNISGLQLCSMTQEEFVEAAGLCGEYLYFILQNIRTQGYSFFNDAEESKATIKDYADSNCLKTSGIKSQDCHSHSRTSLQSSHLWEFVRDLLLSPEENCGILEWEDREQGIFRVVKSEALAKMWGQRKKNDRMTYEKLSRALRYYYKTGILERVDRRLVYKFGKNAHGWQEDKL
The settings on record: protein: recombinant; tags: N-terminal GST; dsDNA, one strand shown. The essentials:
as §1

Another assay deals with T12, ETV3 (Homo sapiens, UniProt P41162-2 1-143).
T12 sequence: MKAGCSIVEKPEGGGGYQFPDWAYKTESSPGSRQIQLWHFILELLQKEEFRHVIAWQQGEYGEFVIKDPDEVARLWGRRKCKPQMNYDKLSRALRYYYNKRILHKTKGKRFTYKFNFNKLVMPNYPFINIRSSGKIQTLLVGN
The settings on record: protein: recombinant; tags: N-terminal GST; dsDNA, one strand shown. The essentials:
as §1

In a further assay the target is ETV6 (Homo sapiens, UniProt P41212 1-452). The settings on record: protein: recombinant; tags: N-terminal GST; dsDNA, one strand shown. The essentials:
as §1

ETV1, sequence (P50549 whole entry): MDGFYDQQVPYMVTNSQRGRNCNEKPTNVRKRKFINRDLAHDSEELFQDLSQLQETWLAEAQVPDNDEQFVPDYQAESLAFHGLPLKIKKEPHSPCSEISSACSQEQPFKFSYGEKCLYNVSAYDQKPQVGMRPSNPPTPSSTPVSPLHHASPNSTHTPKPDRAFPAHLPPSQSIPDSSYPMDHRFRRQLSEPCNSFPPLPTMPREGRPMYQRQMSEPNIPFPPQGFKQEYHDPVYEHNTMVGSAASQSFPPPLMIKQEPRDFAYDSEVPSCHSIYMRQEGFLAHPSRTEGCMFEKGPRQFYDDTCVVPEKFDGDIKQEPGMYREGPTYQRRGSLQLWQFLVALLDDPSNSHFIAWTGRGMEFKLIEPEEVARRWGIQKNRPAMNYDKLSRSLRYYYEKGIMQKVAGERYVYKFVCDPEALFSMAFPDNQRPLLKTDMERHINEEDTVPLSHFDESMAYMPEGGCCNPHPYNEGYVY
HSF1, sequence (Q00613 whole entry): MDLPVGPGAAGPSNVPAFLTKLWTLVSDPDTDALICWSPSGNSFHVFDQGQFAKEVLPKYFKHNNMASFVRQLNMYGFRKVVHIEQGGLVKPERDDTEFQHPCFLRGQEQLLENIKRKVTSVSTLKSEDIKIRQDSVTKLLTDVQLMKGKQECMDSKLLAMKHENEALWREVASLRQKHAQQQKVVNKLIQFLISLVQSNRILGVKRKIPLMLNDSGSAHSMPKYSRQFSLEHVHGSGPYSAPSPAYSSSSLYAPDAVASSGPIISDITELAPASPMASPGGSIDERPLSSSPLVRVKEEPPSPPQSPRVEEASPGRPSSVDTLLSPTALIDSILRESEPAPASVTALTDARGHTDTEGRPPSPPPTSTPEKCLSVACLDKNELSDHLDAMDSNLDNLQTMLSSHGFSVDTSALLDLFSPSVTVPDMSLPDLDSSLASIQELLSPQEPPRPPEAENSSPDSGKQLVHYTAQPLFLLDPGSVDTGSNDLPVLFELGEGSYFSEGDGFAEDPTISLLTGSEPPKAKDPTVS
ETV6, sequence (P41212 whole entry): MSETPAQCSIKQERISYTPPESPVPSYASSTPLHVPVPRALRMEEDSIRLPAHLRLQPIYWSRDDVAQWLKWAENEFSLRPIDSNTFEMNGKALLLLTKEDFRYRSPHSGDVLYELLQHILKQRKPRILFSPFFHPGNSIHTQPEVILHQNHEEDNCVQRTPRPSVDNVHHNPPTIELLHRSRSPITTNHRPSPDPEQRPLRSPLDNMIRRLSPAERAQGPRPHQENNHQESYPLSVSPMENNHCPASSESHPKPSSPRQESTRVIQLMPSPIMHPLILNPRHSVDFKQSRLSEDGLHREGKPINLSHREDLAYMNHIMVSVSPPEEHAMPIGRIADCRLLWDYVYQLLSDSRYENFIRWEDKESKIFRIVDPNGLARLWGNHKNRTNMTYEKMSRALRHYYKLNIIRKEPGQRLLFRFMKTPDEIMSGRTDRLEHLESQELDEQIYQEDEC
ELF4, sequence (Q99607 whole entry): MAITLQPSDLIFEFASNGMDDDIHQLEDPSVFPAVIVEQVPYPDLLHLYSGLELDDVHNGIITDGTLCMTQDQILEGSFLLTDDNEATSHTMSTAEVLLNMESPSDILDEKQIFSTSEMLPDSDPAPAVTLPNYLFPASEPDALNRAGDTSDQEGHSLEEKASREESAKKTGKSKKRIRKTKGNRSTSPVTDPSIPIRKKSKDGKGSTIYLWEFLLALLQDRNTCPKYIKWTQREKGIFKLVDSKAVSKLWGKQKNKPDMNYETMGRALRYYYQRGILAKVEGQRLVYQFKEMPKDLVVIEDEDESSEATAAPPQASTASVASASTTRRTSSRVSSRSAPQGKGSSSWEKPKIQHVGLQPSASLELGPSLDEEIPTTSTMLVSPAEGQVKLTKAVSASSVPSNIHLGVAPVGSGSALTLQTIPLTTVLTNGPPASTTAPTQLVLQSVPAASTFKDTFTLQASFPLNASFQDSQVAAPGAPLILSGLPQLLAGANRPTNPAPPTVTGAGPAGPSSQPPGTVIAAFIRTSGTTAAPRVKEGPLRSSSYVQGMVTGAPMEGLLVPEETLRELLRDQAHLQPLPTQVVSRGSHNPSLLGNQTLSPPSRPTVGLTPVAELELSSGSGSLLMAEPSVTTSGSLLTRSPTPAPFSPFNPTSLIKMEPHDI
CRX, sequence (O43186 whole entry): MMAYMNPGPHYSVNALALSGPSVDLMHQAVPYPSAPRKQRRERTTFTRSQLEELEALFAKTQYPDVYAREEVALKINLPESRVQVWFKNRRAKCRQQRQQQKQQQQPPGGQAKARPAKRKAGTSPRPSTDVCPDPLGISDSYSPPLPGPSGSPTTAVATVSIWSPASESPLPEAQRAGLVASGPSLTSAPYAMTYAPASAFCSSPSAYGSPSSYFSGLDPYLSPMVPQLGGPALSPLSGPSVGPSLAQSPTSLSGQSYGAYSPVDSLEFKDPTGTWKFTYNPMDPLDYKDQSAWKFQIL
ETV5, sequence (P41161 whole entry): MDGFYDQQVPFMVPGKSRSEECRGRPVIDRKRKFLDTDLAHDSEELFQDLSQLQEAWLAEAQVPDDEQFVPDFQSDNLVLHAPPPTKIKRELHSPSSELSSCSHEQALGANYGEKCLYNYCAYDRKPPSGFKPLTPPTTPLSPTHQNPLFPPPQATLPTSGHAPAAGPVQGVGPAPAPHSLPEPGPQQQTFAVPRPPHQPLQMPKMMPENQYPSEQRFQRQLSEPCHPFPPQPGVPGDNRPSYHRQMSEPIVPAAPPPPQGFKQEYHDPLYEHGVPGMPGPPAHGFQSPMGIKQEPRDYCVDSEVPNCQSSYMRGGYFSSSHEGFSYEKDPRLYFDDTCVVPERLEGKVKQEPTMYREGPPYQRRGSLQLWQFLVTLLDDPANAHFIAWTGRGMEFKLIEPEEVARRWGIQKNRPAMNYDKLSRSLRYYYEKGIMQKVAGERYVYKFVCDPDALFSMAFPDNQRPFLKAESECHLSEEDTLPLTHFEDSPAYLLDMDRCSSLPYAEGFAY

Turning to CATTCC, the binding signal was 1.21 fold enrichment (6-mer frequency, TF over GST control) with FEV; 1.29 fold enrichment (6-mer frequency, TF over GST control) with ETV5; 1.67 fold enrichment (6-mer frequency, TF over GST control) with HSF1; 1.11 fold enrichment (6-mer frequency, TF over GST control) in the assay with SPIC; 1.27 fold enrichment (6-mer frequency, TF over GST control) with ELF4; 1.28 fold enrichment (6-mer frequency, TF over GST control) with ELK4. Also, the binding signal is 1.31 fold enrichment (6-mer frequency, TF over GST control) with ETV2; 1.2 fold enrichment (6-mer frequency, TF over GST control) in the assay with ELF3; 1.07 fold enrichment (6-mer frequency, TF over GST control) with CRX; 1.19 fold enrichment (6-mer frequency, TF over GST control) with ETV1; 1.22 fold enrichment (6-mer frequency, TF over GST control) in the assay with ERF; 1.28 fold enrichment (6-mer frequency, TF over GST control) with ETV3L. Further, the binding signal with ETS2 was 1.28 fold enrichment (6-mer frequency, TF over GST control); with SPDEF, 1.29 fold enrichment (6-mer frequency, TF over GST control); in the assay with ETV7, 1.19 fold enrichment (6-mer frequency, TF over GST control); with ELF5 it was 1.28 fold enrichment (6-mer frequency, TF over GST control); with ETV3 it was 1.27 fold enrichment (6-mer frequency, TF over GST control); with ETV6, 1.3 fold enrichment (6-mer frequency, TF over GST control).
